Paper PMC5700166

molecular target: T1, GST-Aq-NF-kB (Amphimedon queenslandica, UniProt A9Y5G7 2-389); assay: protein-binding microarray (PBM); PBM: ~300 nM protein, 6 mM HEPES pH 7.8, 80 mM KCl, 0.5 mM EDTA, 0.5 mM EGTA, 6% glycerol, 35 ng/ul poly-dIdC, 1% milk, 1 h, room temperature; Ap Aiptasia and Nv Nematostella (sea anemones) / Co Capsaspora / Aq Amphimedon (sponge) / Dm Drosophila / Hu human; RHD is the Rel homology domain; high values mean tight binding; conditions: dsDNA, one strand shown
T1 sequence: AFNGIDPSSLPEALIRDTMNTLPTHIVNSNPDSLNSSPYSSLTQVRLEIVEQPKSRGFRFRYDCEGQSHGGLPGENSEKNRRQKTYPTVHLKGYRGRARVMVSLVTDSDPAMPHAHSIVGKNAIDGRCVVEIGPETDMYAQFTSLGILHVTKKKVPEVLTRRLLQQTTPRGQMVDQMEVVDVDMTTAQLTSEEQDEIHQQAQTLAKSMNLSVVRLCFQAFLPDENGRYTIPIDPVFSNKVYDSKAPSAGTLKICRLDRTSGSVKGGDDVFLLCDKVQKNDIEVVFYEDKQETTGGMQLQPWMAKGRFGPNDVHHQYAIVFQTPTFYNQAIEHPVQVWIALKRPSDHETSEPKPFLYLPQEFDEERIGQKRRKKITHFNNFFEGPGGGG

| Sequence | binding signal [z-score] |
| --- | --- |
| CCGATTAACATCAAATCCCCCCCTGATGTTAATCGGGTCTTGATTCGCTTGACGCTGCTG | 6.62 |
| CCGATTAACATCAAAACACCCCCTGATGTTAATCGGGTCTTGATTCGCTTGACGCTGCTG | 6.53 |
| CCGATTAACATCAGGGGTAGAACTGATGTTAATCGGGTCTTGATTCGCTTGACGCTGCTG | 1.92 |

molecular target: GST-Hu-p50 (Homo sapiens, UniProt P19838 7-356); assay: as above; conditions: dsDNA, one strand shown
Sequence (P19838 7-356): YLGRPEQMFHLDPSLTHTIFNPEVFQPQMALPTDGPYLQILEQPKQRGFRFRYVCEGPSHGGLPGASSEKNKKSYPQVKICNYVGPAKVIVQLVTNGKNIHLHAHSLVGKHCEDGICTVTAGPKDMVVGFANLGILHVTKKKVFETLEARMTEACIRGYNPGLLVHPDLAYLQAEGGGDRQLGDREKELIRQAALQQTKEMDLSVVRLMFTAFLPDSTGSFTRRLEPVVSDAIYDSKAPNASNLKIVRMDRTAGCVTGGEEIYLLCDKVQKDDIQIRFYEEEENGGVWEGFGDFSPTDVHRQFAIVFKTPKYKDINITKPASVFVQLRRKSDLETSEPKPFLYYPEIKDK

| Sequence | binding signal [z-score] |
| --- | --- |
| CCGATTAACATCAAAAAATCACCTGATGTTAATCGGGTCTTGATTCGCTTGACGCTGCTG | 5.67 |
| CCGATTAACATCAGGGCTCCCCCTGATGTTAATCGGGTCTTGATTCGCTTGACGCTGCTG | 5.6 |
| CCGATTAACATCAAACGTTCCCCTGATGTTAATCGGGTCTTGATTCGCTTGACGCTGCTG | 4.03 |
| CCGATTAACATCAGAAGACCCCCTGATGTTAATCGGGTCTTGATTCGCTTGACGCTGCTG | 4.45 |
| CCGATTAACATCAGGTGTTTCCATGATGTTAATCGGGTCTTGATTCGCTTGACGCTGCTG | 2.81 |
| CCGATTAACATCACCCTCGAGGGTGATGTTAATCGGGTCTTGATTCGCTTGACGCTGCTG | 2.34 |
| CCGATTAACATCAGGAAAGGCCCTGATGTTAATCGGGTCTTGATTCGCTTGACGCTGCTG | 2.61 |
| CCGATTAACATCAGAAAATCACCTGATGTTAATCGGGTCTTGATTCGCTTGACGCTGCTG | 5.67 |
| CCGATTAACATCACGGGAAGCCCTGATGTTAATCGGGTCTTGATTCGCTTGACGCTGCTG | 1.11 |
| CCGATTAACATCAGGGGCTTCCATGATGTTAATCGGGTCTTGATTCGCTTGACGCTGCTG | 4.38 |
| CCGATTAACATCAAAAAAACCCTTGATGTTAATCGGGTCTTGATTCGCTTGACGCTGCTG | 5.45 |
| CCGATTAACATCAGGAGATCCCCTGATGTTAATCGGGTCTTGATTCGCTTGACGCTGCTG | 5.88 |
| CCGATTAACATCAGGACTGCCCCTGATGTTAATCGGGTCTTGATTCGCTTGACGCTGCTG | 4.09 |
| CCGATTAACATCAAGGGGGGGACTGATGTTAATCGGGTCTTGATTCGCTTGACGCTGCTG | 4.74 |
| CCGATTAACATCAAAATACCCCTTGATGTTAATCGGGTCTTGATTCGCTTGACGCTGCTG | 6.17 |
| CCGATTAACATCACTAAACCCCCTGATGTTAATCGGGTCTTGATTCGCTTGACGCTGCTG | 6.25 |
| CCGATTAACATCAGATAAACCCCTGATGTTAATCGGGTCTTGATTCGCTTGACGCTGCTG | 4.53 |
| CCGATTAACATCAGGGGGGGTAATGATGTTAATCGGGTCTTGATTCGCTTGACGCTGCTG | 3.7 |
| CCGATTAACATCAGGGCCTTTTGTGATGTTAATCGGGTCTTGATTCGCTTGACGCTGCTG | 2.05 |
| CCGATTAACATCACGGGCTTCCCTGATGTTAATCGGGTCTTGATTCGCTTGACGCTGCTG | 1.14 |

| Sequence | binding signal [z-score] |
| --- | --- |
| CCGATTAACATCAGCCCCGGTGTTGATGTTAATCGGGTCTTGATTCGCTTGACGCTGCTG | 1.58 |
| CCGATTAACATCAGAAAAACACCTGATGTTAATCGGGTCTTGATTCGCTTGACGCTGCTG | 5.37 |
| CCGATTAACATCAGGGGGGGACATGATGTTAATCGGGTCTTGATTCGCTTGACGCTGCTG | 4.11 |
| CCGATTAACATCAGGCGAACCCCTGATGTTAATCGGGTCTTGATTCGCTTGACGCTGCTG | 1.53 |
| CCGATTAACATCACGGTGTTTCCTGATGTTAATCGGGTCTTGATTCGCTTGACGCTGCTG | 2.96 |
| CCGATTAACATCAGGGAGTGCCCTGATGTTAATCGGGTCTTGATTCGCTTGACGCTGCTG | 1.98 |
| CCGATTAACATCAATTCCCCCCGTGATGTTAATCGGGTCTTGATTCGCTTGACGCTGCTG | 5.76 |
| CCGATTAACATCAGGACCTTCCCTGATGTTAATCGGGTCTTGATTCGCTTGACGCTGCTG | 1.95 |
| CCGATTAACATCACCCGGGTAAATGATGTTAATCGGGTCTTGATTCGCTTGACGCTGCTG | 1.11 |
| CCGATTAACATCACGGAAATACCTGATGTTAATCGGGTCTTGATTCGCTTGACGCTGCTG | 1.12 |
| CCGATTAACATCAGGAAGATCCCTGATGTTAATCGGGTCTTGATTCGCTTGACGCTGCTG | 1.57 |
| CCGATTAACATCAAGGGACTTCCTGATGTTAATCGGGTCTTGATTCGCTTGACGCTGCTG | 5.08 |
| CCGATTAACATCAAAAAAACACCTGATGTTAATCGGGTCTTGATTCGCTTGACGCTGCTG | 6.24 |
| CCGATTAACATCAGGACATACCCTGATGTTAATCGGGTCTTGATTCGCTTGACGCTGCTG | 1.78 |
| CCGATTAACATCAGAAATTACCCTGATGTTAATCGGGTCTTGATTCGCTTGACGCTGCTG | 4.72 |
| CCGATTAACATCACGGAAACACCTGATGTTAATCGGGTCTTGATTCGCTTGACGCTGCTG | 3 |
| CCGATTAACATCAGGCCTTCCCCTGATGTTAATCGGGTCTTGATTCGCTTGACGCTGCTG | 4.63 |
| CCGATTAACATCAAATCCCCCCCTGATGTTAATCGGGTCTTGATTCGCTTGACGCTGCTG | 6.87 |
| CCGATTAACATCAAAACACCCCCTGATGTTAATCGGGTCTTGATTCGCTTGACGCTGCTG | 6.04 |
| CCGATTAACATCAGGGGTAGAACTGATGTTAATCGGGTCTTGATTCGCTTGACGCTGCTG | 1.99 |
